Assay results: PubChem BioAssay (EPA / NIEHS)
Calls of active or inactive are those of the source. Rule for the calls: active = hit-call score of the fitted dose curve at least 0.9, where 1 is the maximum; inactive = score below 0.9.

Assay: APR_HepG2_P-H2AX_1hr: Apredica 1-hour HepG2 Assay for H2AX Phosphorylation (AID 2282673)
Conditions: high-content imaging, actives raise or lower the signal
Protocol: APR_HepG2_1hr is a cell-based, multiplexed-readout assay that uses HepG2, a human liver cell line, with measurements taken at 1 hour after chemical dosing in a 384-well plate.APR_HepG2_P-H2AX_1hr is one of 10 assay component(s) measured or calculated from the APR_HepG2_1hr assay. It is designed to make measurements of dna content, a form of viability reporter, as detected with fluorescence intensity signals by HCS Fluorescent Imaging technology.Data from the assay component APR_HepG2_P-H2AX_1hr was analyzed into 1 assay endpoint. This assay endpoint, APR_HepG2_P-H2AX_1hr, was analyzed with bidirectional fitting relative to DMSO as the negative control and baseline of activity. Using a type of viability reporter, measures of protein for gain or loss-of-signal activity can be used to understand the signaling at the pathway-level as they relate to the gene . Furthermore, this assay endpoint can be referred to as a primary readout, because this assay has produced multiple assay endpoints where this one serves a signaling function. To generalize the intended target to other relatable targets, this assay endpoint is annotated to the dna binding intended target family, where the subfamily is cellular response to DNA damage stimulus.
Cells were treated with dimethyl sulfoxide (DMSO) as a solvent control at a final concentration of 0.5% v/v or with compounds in DMSO with a resulting final DMSO concentration of 0.5% v/v. Compound treatment was done at concentrations of 0.39, 0.78, 1.56, 3.12, 6.24, 12.5, 25, 50, 100, and 200 uM in duplicate on each plate. Cells were treated with compounds for 1, 24, or 72 hr. Carbonyl […] m-chloro-phenylhydrazone (CCCP) and taxol were used as positive controls for mitochondrial function and cytoskeletal stability, respectively; DMSO served as the negative control for this experiment. Cells were fixed by the direct addition of 50 uL formaldehyde in Hank's Balanced Salt Solution (HBSS) to a final concentration of 3.7%. After incubation in the fixation medium for 30 min at room temperature (293-298 K), cells were rinsed twice with HBSS and treated with cell permeabilization buffer (16 uL of 0.5% Triton X-100) for 10 min at room temperature (293-298 K) before labeling. For mitochondrial membrane potential and mitochondrial measurements, pre-fixed cells were incubated with 50 uL of MitoTracker Red CMXRos (Invitrogen) at a concentration of 250 nM for 30 min before fixation. In the remaining cases, post-fixed cells were labeled by incubation with a multiplexed mixture of primary antibodies in HBSS for 60 min at room temperature (293-298 K) to detect immunoreactivity of c-Jun (1:500), phospho-histone H3 (1:100), phospho-histone H2A.x (1:200), p53 (1:400), alpha-tubulin (1:200) and Hoechst 33342 (2 ug/mL). Cells were labeled for multiplexed imaging on two separate plates: a) Hoechst 33342, MitoTracker Red, phospho-histone H3, and alpha-tubulin, and b) Hoechst 33342, phospho-histone H2A.x, and c-Jun. A final rinse with HBSS (50 uL) was performed before analysis. The primary and secondary antibodies for the proteins were phospho-histone H3 (rabbit anti-phospho-histone H3 and FITC-donkey anti-rabbit IgG), phospho-histone H2A.x (mouse anti-phospho-histone H2A.x and FITC-donkey anti-mouse IgG), c-Jun (rabbit anti-phospho-c-Jun and Cy3-donkey anti-rabbit IgG), p53 (sheep anti-p53 and Cy5-donkey anti-sheep IgG), alpha-tubulin (mouse anti-alpha-tubulin and Cy5-donkey anti-mouse IgG). These antibodies are available as the CellCiphr HepG2 assay kit (Millipore).Digital images of each well were captured using a Cellomics ArrayScan VTI (Thermo Scientific Cellomics) (0.8 NA objective, 0.63x optical coupler, and XF-93 filter set) at 20x magnification. The images were acquired using the autofocus feature of the ArrayScan instrument, which entails the following steps. First, the camera focuses on channel 1 (Hoechst 33342), where nuclei are identified. Second, a Z offset of 1 um is used for capturing mitochondria (MitoTracker Red). […]

| Structure (SMILES) | outcome | AC50 |
| --- | --- | --- |
| COC(=O)c1ccccc1S(=O)(=O)NC(=O)Nc1nc(C)nc(OC)n1 | inactive | – |
| COc1nn(CSP(=S)(OC)OC)c(=O)s1 | inactive | – |
| O=[N+]([O-])/N=C1\NCCN1Cc1ccc(Cl)nc1 | inactive | – |
| CNC(=O)CSP(=S)(OC)OC | inactive | – |
| CCS(=O)(=O)c1cccnc1S(=O)(=O)NC(=O)Nc1nc(OC)cc(OC)n1 | inactive | – |
| COP(=S)(OC)Oc1ccc([N+](=O)[O-])cc1 | inactive | – |
| COc1cc(OC)nc(NC(=O)NS(=O)(=O)c2cc(NC=O)ccc2C(=O)N(C)C)n1 | inactive | – |
| O=C(O)C(F)(F)C(F)(F)C(F)(F)C(F)(F)C(F)(F)C(F)(F)C(F)(F)F | inactive | – |
| O=S1OCC2C(CO1)C1(Cl)C(Cl)=C(Cl)C2(Cl)C1(Cl)Cl (stereo not given) | inactive | – |
| COC(=O)c1ccccc1S(=O)(=O)NC(=O)N(C)c1nc(C)nc(OC)n1 | inactive | – |
| CC(C)(C)C(O)C(Oc1ccc(Cl)cc1)n1cncn1 (stereo not given) | inactive | – |
| CNC(=O)/C=C(\C)OP(=O)(OC)OC | inactive | – |
| CC1(c2ccc(Oc3ccccc3)cc2)OC(=O)N(Nc2ccccc2)C1=O (stereo not given) | inactive | – |
| ClC1C(Cl)C(Cl)C(Cl)C(Cl)C1Cl (stereo not given) | inactive | – |
| O=C(O)CCCOc1ccc(Cl)cc1Cl | inactive | – |
| CCC(C)(C)C(=O)OC1=C(c2ccc(Cl)cc2Cl)C(=O)OC12CCCCC2 | inactive | – |
| CCC(C)Nc1c([N+](=O)[O-])cc(C(C)(C)C)cc1[N+](=O)[O-] (stereo not given) | inactive | – |
| COP(=S)(OC)Oc1ccc(SC)c(C)c1 | inactive | – |
| CCOCN(C(=O)CCl)c1c(C)cccc1CC | inactive | – |
| CCN(CC)C(=O)SCc1ccc(Cl)cc1 | inactive | – |

| Structure (SMILES) | outcome | AC50 |
| --- | --- | --- |
| CCC(C)(NC(=O)c1cc(Cl)c(C)c(Cl)c1)C(=O)CCl (stereo not given) | inactive | – |
| Oc1ccc(Cl)cc1Cc1ccccc1 | – | 110 µM (active) |
| O=[N+]([O-])c1c(Cl)c(Cl)c(Cl)c(Cl)c1Cl | inactive | – |
| Cc1cc(C)nc(NC(=O)NS(=O)(=O)c2ccccc2C(=O)OC2COC2)n1 | inactive | – |
| N#CN | inactive | – |
| CC[C@H](C)[C@H]1O[C@]2(C=C[C@@H]1C)C[C@@H]1C[C@@H](C/C=C(\C)[C@@H](O[C@H]3C[C@H](OC)[C@@H](O[C@H]4C[C@H](OC)[C@@H](O)[C@H](C)O4)[C@H](C)O3)[C@@H](C)/C=C/C=C3\CO[C@@H]4[C@H](O)C(C)=C[C@@H](C(=O)O1)[C@]34O)O2 (tested in a mixture with another compound) | – | 22.5 µM (active) |
| [2H]C1([2H])[n+]2ccccc2-c2cccc[n+]2C1([2H])[2H] | inactive | – |
| COC(=O)c1ccccc1CS(=O)(=O)NC(=O)Nc1nc(OC)cc(OC)n1 | inactive | – |
| CC(C)OC(=O)Nc1cccc(Cl)c1 | inactive | – |
| CN1CSC(=S)N(C)C1 | inactive | – |
| C#CCN1C(=O)COc2cc(F)c(N3C(=O)C4=C(CCCC4)C3=O)cc21 | inactive | – |
| O=C(Nc1ccccc1)Nc1cnns1 | inactive | – |
| O=C1c2ccccc2C(=O)N1SC(Cl)(Cl)Cl | inactive | – |
| Clc1ccccc1-c1nnc(-c2ccccc2Cl)nn1 | inactive | – |
| CNC(=O)Oc1ccccc1OC(C)C | inactive | – |
| CC(C)N(C(=O)COc1nnc(C(F)(F)F)s1)c1ccc(F)cc1 | inactive | – |
| C[C@H]1[C@H](c2ccc(Cl)cc2)SC(=O)N1C(=O)NC1CCCCC1 | inactive | – |
| CCCN(CCOc1c(Cl)cc(Cl)cc1Cl)C(=O)n1ccnc1 | inactive | – |
| CCCN(CCC)c1c([N+](=O)[O-])cc(C(F)(F)F)cc1[N+](=O)[O-] | inactive | – |
| CCOc1nc(NC)nc(NC(=O)NS(=O)(=O)c2ccccc2C(=O)OC)n1 | inactive | – |
